Source: PubChem BioAssay (NCI)
This is part of a sample that, as a whole, favours compounds with a hit. Of some 83,000 tested, about 20% had one in any assay.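 Values shown are percent growth following 48 h exposure of cells in 96-well plates to a single concentration of compound; below 10 was considered active.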 Values without a mark were called inactive. Active and inactive are the calls of the source.

How the values were obtained:
Assay in all cases: NCI-60 one-dose screen, 48 h (100 = growth as untreated, 0 = no growth, -100 = all killed)
Details in all cases: 10 µM
DU-145 prostate = tested on: DU-145 prostate
K-562 leukemia = tested on: K-562 leukemia
MALME-3M melanoma = tested on: MALME-3M melanoma
MDA-MB-231 breast = tested on: MDA-MB-231 breast
RXF 393 renal = tested on: RXF 393 renal
SF-268 CNS = tested on: SF-268 CNS
SF-295 CNS = tested on: SF-295 CNS
SF-539 CNS = tested on: SF-539 CNS
UACC-257 melanoma = tested on: UACC-257 melanoma
M14 melanoma = tested on: M14 melanoma
HCT-15 colon = tested on: HCT-15 colon
HT29 colon = tested on: HT29 colon
SNB-75 CNS = tested on: SNB-75 CNS
SNB-19 CNS = tested on: SNB-19 CNS
PC-3 prostate = tested on: PC-3 prostate
SK-MEL-5 melanoma = tested on: SK-MEL-5 melanoma
UACC-62 melanoma = tested on: UACC-62 melanoma
LOX IMVI melanoma = tested on: LOX IMVI melanoma
SK-MEL-28 melanoma = tested on: SK-MEL-28 melanoma
U251 CNS = tested on: U251 CNS

| Structure (SMILES) | growth (DU-145 prostate) | growth (K-562 leukemia) | growth (MALME-3M melanoma) | growth (MDA-MB-231 breast) | growth (RXF 393 renal) | growth (SF-268 CNS) | growth (SF-295 CNS) | growth (SF-539 CNS) | growth (UACC-257 melanoma) | growth (M14 melanoma) | growth (HCT-15 colon) | growth (HT29 colon) | growth (SNB-75 CNS) | growth (SNB-19 CNS) | growth (PC-3 prostate) | growth (SK-MEL-5 melanoma) | growth (UACC-62 melanoma) | growth (LOX IMVI melanoma) | growth (SK-MEL-28 melanoma) | growth (U251 CNS) |
| --- | --- | --- | --- | --- | --- | --- | --- | --- | --- | --- | --- | --- | --- | --- | --- | --- | --- | --- | --- | --- |
| CC1=N/C(=C\c2ccc(N(C)C)cc2)C(=O)N1CCc1ccc(S(N)(=O)=O)cc1 | 112% | 90.6% | 93.4% | 96.4% | 88.9% | 102% | 99.7% | 98% | 87.1% | 97.3% | 104% | 105% | 77.8% | 95.2% | 96.7% | 97.8% | 93.7% | 98.1% | 117% | – |
| COc1ccc(-c2ccc(/C=N/NC(=O)c3[nH]c4ccc(Br)cc4c3-c3ccccc3)s2)cc1 | 104% | 87.6% | 115% | 59.5% | 74.2% | 60% | 71.6% | 71.7% | 106% | 106% | 68.4% | 84.5% | 88.1% | 73.8% | 91.7% | 106% | 45.9% | 75.5% | 105% | – |
| COC[C@@H](CC(C)C)N=C1NC(=O)/C(=C/c2ccc3ncsc3c2)N1 | 15.7% | 11.8% | 8.01% (active) | 9.26% (active) | -36.9% (active) | 16% | 23.2% | -20.5% (active) | 16.2% | 42.3% | 1.92% (active) | -14.7% (active) | -4.85% (active) | 11.5% | – | -12.1% (active) | 1.43% (active) | 0.514% (active) | 0.97% (active) | 15.8% |
| COc1ccc([C@H]2C(C(=O)c3ccc(Cl)cc3)C3(N[C@@H]2c2ccccc2)C(=O)Nc2ccc(Cl)cc23)cc1 (some centres not stated) | 14.6% | 3.72% (active) | -10.6% (active) | -68.3% (active) | -64.3% (active) | 20.2% | -63.2% (active) | -46.1% (active) | 9.2% (active) | 11% | -23% (active) | -50.8% (active) | 35.8% | 16% | – | 4.07% (active) | -63.1% (active) | -100% (active) | 4.54% (active) | -33.9% (active) |
| COc1ccc(N(C)c2cc(C#N)nc3ccccc23)cc1N | 20.3% | 10.7% | 62.1% | 12.2% | 57.2% | 22% | 15.8% | -23.7% (active) | 63.3% | 26.5% | 0.224% (active) | -22.1% (active) | 15.3% | 12.2% | 30.3% | -47.7% (active) | 23.5% | 15% | 56.3% | – |
| O=C(N/N=C/c1ccc(-c2cccc([N+](=O)[O-])c2)o1)c1[nH]c2ccc(Br)cc2c1-c1ccccc1 | 6.18% (active) | 4.74% (active) | 39% | 6.8% (active) | 26.4% | 36% | -15.3% (active) | -49.8% (active) | 41.9% | 10.4% | 0.278% (active) | -44.9% (active) | 83.1% | 32.9% | – | -20.7% (active) | 33% | 7.19% (active) | 57.7% | 9.05% (active) |
| CONC[C@]1(C)C=C2C(=O)[C@](C)(O)C3(CC3)C(C)=C2[C@H]1O | 2.57% (active) | 2.9% (active) | -73.5% (active) | -33.5% (active) | -85.9% (active) | -4.06% (active) | -9.33% (active) | -80.5% (active) | -27.2% (active) | -13.5% (active) | -24.4% (active) | -12% (active) | -80.9% (active) | -10.7% (active) | – | -37.4% (active) | -90% (active) | -67.3% (active) | -73.2% (active) | 3.39% (active) |
| N#Cc1c(NC(=O)c2ccc(C(O)(C(F)(F)F)C(F)(F)F)cc2)sc2c1CCC(=O)C2 | 15.5% | -10.8% (active) | -92.5% (active) | -89.7% (active) | -89% (active) | -9.56% (active) | -97% (active) | -96.2% (active) | -61.6% (active) | -68% (active) | -68.7% (active) | -34.5% (active) | 16.9% | – | -44.8% (active) | -99.1% (active) | -88.3% (active) | -96.4% (active) | -87.1% (active) | -91.1% (active) |
